Bioassay records from PubChem.
An excerpt weighted towards active compounds, which were near 4.7% of everything screened.
Cav3 T inh: inhibitors of human Cav3.2 T-type calcium channel; O95180; Cav3.2-expressing cells, Fluo-4 calcium fluorescence FDSS; active compounds read low; B-score at 10 µM; actives 4% (n = 100,000);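 active means single-dose well whose peak fluorescence ratio is a statistical outlier from its plate by either plate-standardised score or position-corrected B-score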
PTK2B oligo ant: antagonists of human Pyk2 oligomerization | Q293 cells, Pyk2 FERM NanoBiT luminescence; active compounds read low | z-score (the deposit names both 25 µM and 10 µM) | actives 0.83% (n = 99,000) | AID 1347419;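 active means Z-score of -3 or lower, scaled per plate to the spread of control and sample wells; inactive means z-score above -3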;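 further: negative z-score means lost luminescence so less FERM oligomerization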
Target sequence (Q14289 whole entry, looked up): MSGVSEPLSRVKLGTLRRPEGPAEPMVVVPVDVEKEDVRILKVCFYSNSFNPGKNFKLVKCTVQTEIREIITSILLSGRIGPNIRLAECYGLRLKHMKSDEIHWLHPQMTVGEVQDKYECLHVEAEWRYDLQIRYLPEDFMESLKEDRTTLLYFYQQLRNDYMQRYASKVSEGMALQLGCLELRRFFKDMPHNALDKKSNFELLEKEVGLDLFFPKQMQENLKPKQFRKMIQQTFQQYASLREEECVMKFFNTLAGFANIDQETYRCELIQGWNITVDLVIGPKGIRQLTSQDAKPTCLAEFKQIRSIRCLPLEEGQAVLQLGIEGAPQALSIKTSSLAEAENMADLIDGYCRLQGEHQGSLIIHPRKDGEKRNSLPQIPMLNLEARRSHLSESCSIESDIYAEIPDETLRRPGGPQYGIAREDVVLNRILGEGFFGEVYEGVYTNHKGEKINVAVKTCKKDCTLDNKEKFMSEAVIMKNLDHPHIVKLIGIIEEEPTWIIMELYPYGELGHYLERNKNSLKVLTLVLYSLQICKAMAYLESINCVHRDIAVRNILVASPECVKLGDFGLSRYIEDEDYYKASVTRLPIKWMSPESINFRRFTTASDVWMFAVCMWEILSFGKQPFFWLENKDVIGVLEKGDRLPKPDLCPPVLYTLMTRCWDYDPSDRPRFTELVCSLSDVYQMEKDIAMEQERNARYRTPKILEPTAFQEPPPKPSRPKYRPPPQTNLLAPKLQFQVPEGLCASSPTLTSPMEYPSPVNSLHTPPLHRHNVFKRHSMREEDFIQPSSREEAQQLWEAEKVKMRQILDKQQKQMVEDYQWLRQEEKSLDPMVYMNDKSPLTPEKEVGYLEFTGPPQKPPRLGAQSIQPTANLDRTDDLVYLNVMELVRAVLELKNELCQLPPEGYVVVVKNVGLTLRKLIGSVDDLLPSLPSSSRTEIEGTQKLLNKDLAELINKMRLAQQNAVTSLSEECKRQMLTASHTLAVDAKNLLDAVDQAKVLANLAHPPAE
sdo1 growth: restores growth of sdo1-depleted yeast. S. cerevisiae sdo1-depleted JHY4D growth rescue, OD600 30 h; active compounds read high; pdr5 snq2 efflux-pump mutant strain. z-score at 10 µM. actives 0.21% (n = 140,000). AID 817;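 active means z-score above 3 at both the 24 hr and the 30 hr optical density reads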;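 further: z-score against mean and SD of all compound wells on the same plate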
DAT uptake mod: human DAT dopamine uptake with cocaine, either direction; Q01959; LLC-PK1 hDAT cells, [14C]-dopamine uptake with cocaine IC80; actives deviate in either direction; B-score at 10 µM; actives 1.3% (n = 110,000); AID 449768;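 active means Z score or B-score, a plate-position-corrected score, falls beyond the plate's 99.7% confidence bounds, in either direction; inactive means both scores lie inside the 99.7% bounds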;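 further: scored against the spread of the other compound wells on the same plate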
PLK1 PBD inh: blocks phosphopeptide binding to human Plk1 polo box domain; P53350; Plk1 PBD phosphopeptide binding, fluorescence polarization; inhibition, %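 (tested at about 20 µM)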; actives 0.13% (n = 97,000); AID 693; in the data active means inhibition above about 34%, passing the limit was not always enough
PLK1 kinase inh: inhibitors of human PLK1 kinase | recombinant PLK1 kinase, TR-FRET peptide phosphorylation | actives 0.53% (n = 97,000) | inhibition, % at 10 µM | P53350;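 active means inhibition of 50% or more in the single-concentration screen; inactive means inhibition below 50%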;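 further: 0% = DMSO max control and 100% = H-89 dihydrochloride min control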
The depositor's hits bear a star; · = not tested or not shown.

SMILES	Cav3 T inh	PTK2B oligo ant	sdo1 growth	DAT uptake mod	PLK1 PBD inh	PLK1 kinase inh
CC(=O)c1ccc(Nc2nc(NCCO)nc(OC(C(F)(F)F)C(F)(F)F)n2)cc1	-0.003	-3.3*	0.58	-6.3*	-14	-12
COc1ccccc1CNC(=O)C(CC(C)C)NC(=O)C1CCC(C)CC1 (stereo not given)	-5.8*	0.04	-0.42	-0.16	30	3
CCc1ccc(-c2csc(NC(=O)COC(=O)CCc3nc4ccccc4s3)n2)cc1	·	·	-0.06	·	·	·
COc1ccc(C2C(C#N)=C(N)N(c3ccccc3C#N)C3=C2C(=O)CCC3)cc1CN1CCCC1 (stereo not given)	·	·	1.2	·	·	·
CCCCCn1c(N2CCC(Cc3ccccc3)CC2)nc2c1c(=O)[nH]c(=O)n2C	-4.8*	·	·	1.6	-21	-13
CCOC(=O)c1ccc(N2C(=O)C3C(/C=C/c4ccccc4)OC4(C(=O)c5ccccc5C4=O)C3C2=O)cc1 (stereo not given)	·	·	1.7	·	·	·
COc1ccc2c(CC(=O)OCC(=O)Nc3sc4c(c3C#N)CCC(C)C4)coc2c1 (stereo not given)	·	·	-1.1	·	·	·
O=C(CCCSc1ccccc1)Nc1nc(-c2ccccn2)cs1	-6.3*	0	-2.2	0.063	-19	-15
CN1CCN(C(=O)CCc2nc3ccccc3n2-c2ccccc2)CC1	·	·	1.6	·	·	·
COc1ccc(-c2cc3ccccc3n2CC(O)Cn2nc(C)cc2C)cc1 (stereo not given)	-6.4*	-0.77	-1.7	0.29	·	·
CCCCCCCCCCC[C@@H](C[C@@H]1OC(=O)[C@H]1CCCCCC)OC(=O)[C@H](CC(C)C)NC=O	-0.26	·	·	-1.5	·	·
CC1CCc2ccccc2N1C(=O)c1cccs1 (stereo not given)	-1.2	-0.28	-1.1	-7.3*	16	-8
COC(=O)c1c(NC(=O)CN2C(=O)C(=O)N(CC(C)C)C2=O)sc2c1CCCCC2	·	0.36	0.25	·	·	·
CC(=O)O[C@@H]1[C@@]2(C)O[C@H]2CC[C@]23O[C@H]2[C@H](OC3=O)C2=C(C)C(=O)O[C@@]21O	-0.46	·	0.48	0.62	·	·
O=C(O)/C=C\c1cccc(-n2cnnn2)c1	·	·	1.1	·	·	·
COc1cccc(NC(=O)C(=O)N/N=C/c2cc(C)n(-c3ccc(Cl)c(Cl)c3)c2C)c1	-5.6*	0.32	-2.1	-4.8*	-17	-13
NC(=O)[C@H]1CC2(CC(c3cccc(NC(=O)[C@H]4CCC(=O)N4)c3)=NO2)CN1C(=O)c1cc([N+](=O)[O-])cc([N+](=O)[O-])c1 (stereo not given in full)	0.33	·	·	-0.7	·	·
C=C1CCN([C@@H](CC(C)C)C(=O)Nc2nc3ccc(Cl)cc3s2)S(=O)(=O)c2ccccc21	-0.51	·	·	0.31	·	·
Cc1cccc(NC(=O)CCNS(=O)(=O)c2cccc3nsnc23)c1	0.73	-0.33	1.2	1.8*	·	·
COc1ccc(-c2nc(CS(=O)(=O)CC(=O)Nc3ccc(Cl)cc3)c(C)o2)cc1	-5.3*	·	-0.74	0.27	·	·
Cc1nonc1NC(=O)CSc1nnc(-c2ccoc2C)n1-c1cccc(Cl)c1	-4.4*	-0.27	-0.48	-0.18	-19	-9
CCOc1cc(CN2CCN(C(=O)c3ccco3)CC2)ccc1OC	0.76	0.79	-0.37	-0.37	·	·
CCN(CC)C(=O)c1sc(NC(=O)c2ccncc2)c(C(=O)OC)c1C	·	·	0.47	·	·	·
COc1ccccc1OCc1nc(Cc2ccc(Cl)cc2)no1	-5.2*	-0.26	-0.03	-0.27	13	-11
Cc1cc(NC(=O)COC(=O)CSCc2ccc(Cl)c(Cl)c2)no1	-0.53	1.6	0.12	0.48	10	2
SMILES	Cav3 T inh	PTK2B oligo ant	sdo1 growth	DAT uptake mod	PLK1 PBD inh	PLK1 kinase inh
Cc1noc(C)c1S(=O)(=O)NCC(=O)O	-1.5	0.35	0.16	2.3*	-5	-4
CCc1ccccc1NC(=O)CN(C)C(=O)CSc1nn(-c2ccc(F)cc2)c(=S)s1	·	·	0.95	·	·	·
COc1ccc(/C=C2/C(=O)OCc3cc(OC)c(OC)cc32)cc1	·	·	-1.1	·	·	·
Cc1ccccc1C(=NCCCN(C)C)c1ccccc1C	·	·	0.34	·	·	·
Cc1nn(C)cc1/C=N/NC(=O)c1ccc2c(c1)OCO2	-0.2	0.04	0.42	0.86	-15	-7
C=CCNC(=O)C1CC1(c1ccccc1)c1ccccc1 (stereo not given)	·	·	0.21	·	·	·
O=C(Nn1c(C2CCCCC2)nc2ccccc2c1=O)c1ccc([N+](=O)[O-])cc1	·	·	-0.17	·	·	·
c1ccc2[nH]c(CSc3nc4ccccc4s3)nc2c1	-6.4*	0.79	-1.1	0.43	-10	-1
CCOc1ccc2nc(N/C(N)=N/C(=S)Nc3cccc(C)c3)nc(C)c2c1	-5.5*	0.49	-1.1	-0.4	14	-10
CCOC(=O)C1CCCN(C(=O)/C=C/c2ccccc2[N+](=O)[O-])C1 (stereo not given)	·	·	0.88	·	·	·
CC1(C)N=C(SCC(=O)Nc2ccc(Cl)cc2Cl)C(c2ccccc2)=N1	-5.7*	0.43	-0.88	2.3	5	-7
O=C1C=C(NNC(=O)c2ccccc2Br)CCC1	·	·	1.1	·	·	·
CCCCn1c(=O)[nH]c(=O)c2c1nc(-c1ccsc1)n2Cc1ccccc1	-0.74	-3.1*	-0.74	0.81	9	-7
CCOCCCNC(=O)c1c[nH]c2ccc(S(=O)(=O)Nc3cccc(OC)c3)cc2c1=O	0.3	0.33	-0.66	-0.52	6	-11
O=c1cc(CN2CCOCC2)nc(C2CC2)[nH]1	-0.35	-0.27	0.82	-7.2*	-39	-2
O=C(CCC(=O)N1CCN(S(=O)(=O)c2ccc(Cl)cc2)CC1)NC1CCCc2ccccc21 (stereo not given)	-5.2*	0.31	0.34	1.4	-4	-11
Cc1nc2cc(-c3ccccc3)nn2c(C)c1CCC(=O)N1CCN(c2ccccc2)CC1	-6*	·	-1.4	0.073	-12	-12
O=C(Nc1ccc(NC(=S)NC(=O)C(c2ccccc2)c2ccccc2)cc1)c1ccccc1	-4.3*	-1.4	·	0.2	-28	-6
c1ccc(-c2nc(CSc3n[nH]c(-c4cccs4)n3)cs2)cc1	-5.1	0.13	-1.4	4.1*	4	0
CSCCC(NS(=O)(=O)c1ccc(Cl)cc1)C(=O)OCC(=O)c1ccc(F)cc1 (stereo not given)	·	·	-0.7	·	·	·
C=CCn1c(=NC(=O)c2ccccc2[N+](=O)[O-])sc2cc(S(C)(=O)=O)ccc21	·	·	-0.94	·	·	·
Cc1csc(NC(=O)CSc2nc3ccccc3s2)n1	-7*	0.08	-0.82	-0.047	15	-12
O=C(NC(Cc1c[nH]c2ccccc12)C(=O)OCC(=O)c1cccc2ccccc12)c1cccs1 (stereo not given)	·	·	0.48	·	·	·
CC(C)C(C(=O)NCc1ccco1)N(C(=O)CNS(=O)(=O)c1ccc(Cl)cc1)C1CCCC1 (stereo not given)	-7.3*	0.17	0.77	-0.049	5	6
COc1ccc(C(=O)c2c(C)oc3ccc(O)c(CN4CCOCC4)c23)cc1	-0.46	-0.64	-0.9	1.2	-16	-10
